# Data taken from the supplement of paper PMC8728848.
# The full list was thinned out, with the strongest signals kept by preference.
# Assays:
# Assay in all cases: glycan array binding signal (z-score within array); higher = stronger binding
# Settings in all cases: glycan notation: IUPAC condensed, linker removed
# [1] = target: Fuc(a1-2)Gal(b1-3)GlcNAc(b1-3)Gal(b1-4)Glc
# Method in brief: (§1)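 Negative Z-scores can be read as non-binding. The Z-score is calculated within each array and then averaged across arrays of one protein sequence at different concentrations or buffers and across linkers. Arrays, 3228 in all, were curated from the Consortium for Functional Glycomics database and kept only where the protein sequence was available.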
# [2] = target: Fuc(a1-2)Gal(b1-3)GlcNAc(b1-3)[Fuc(a1-2)Gal(b1-3)GlcNAc(b1-6)]GalNAc
# Method in brief: as §1
# [3] = target: Fuc(a1-2)Gal(b1-4)GlcNAc(b1-2)[Fuc(a1-2)Gal(b1-4)GlcNAc(b1-4)]Man(a1-3)[Fuc(a1-2)Gal(b1-4)GlcNAc(b1-2)Man(a1-6)]Man(b1-4)GlcNAc(b1-4)GlcNAc
# Method in brief: as §1
# Fuc(a1-2)Gal6S(b1-4)Glc = target: Fuc(a1-2)Gal6S(b1-4)Glc
# Method in brief: as §1
# [4] = target: Fuc(a1-2)[Gal(a1-3)]Gal(b1-3)GlcNAc(b1-6)GalNAc
# Method in brief: as §1
# [5] = target: Fuc(a1-2)[Gal(a1-4)]Gal(b1-4)GlcNAc
# Method in brief: as §1
# [6] = target: Fuc(a1-2)[GalNAc(a1-3)]Gal(b1-4)GlcNAc(b1-2)Man(a1-3)[Fuc(a1-2)[GalNAc(a1-3)]Gal(b1-4)GlcNAc(b1-2)Man(a1-6)]Man(b1-4)GlcNAc(b1-4)GlcNAc
# Method in brief: as §1
# [7] = target: Fuc(a1-3)[GalNAc(b1-4)]GlcNAc
# Method in brief: as §1
# Gal(a1-3)Gal(b1-3)GlcNAc = target: Gal(a1-3)Gal(b1-3)GlcNAc
# Method in brief: as §1
# [8] = target: Gal(a1-3)Gal(b1-3)GlcNAc(b1-2)Man
# Method in brief: as §1
# [9] = target: Gal(b1-3)GalNAc(b1-4)Gal(b1-4)Glc
# Method in brief: as §1
# [10] = target: Gal(b1-3)GlcNAc(a1-6)Gal(b1-4)GlcNAc
# Method in brief: as §1
# Gal(b1-3)GlcNAc(b1-2)Man = target: Gal(b1-3)GlcNAc(b1-2)Man
# Method in brief: as §1
# [11] = target: Gal(b1-3)GlcNAc(b1-2)Man(a1-3)[Gal(b1-3)GlcNAc(b1-2)Man(a1-6)]Man(b1-4)GlcNAc(b1-4)[Fuc(a1-6)]GlcNAc
# Method in brief: as §1
# [12] = target: Gal(b1-3)GlcNAc(b1-6)GalNAc
# Method in brief: as §1
# [13] = target: Gal(b1-3)[Fuc(a1-4)]GlcNAc(b1-3)Gal(b1-3)[Fuc(a1-4)]GlcNAc
# Method in brief: as §1
# [14] = target: Gal(b1-4)GlcNAc(b1-2)Man(a1-3)[GlcNAc(b1-2)Man(a1-6)]Man(b1-4)GlcNAc(b1-4)GlcNAc
# Method in brief: as §1
# [15] = target: Gal(b1-4)GlcNAc(b1-2)[Gal(b1-4)GlcNAc(b1-6)]Man(a1-6)[Gal(b1-4)GlcNAc(b1-2)Man(a1-3)]Man(b1-4)GlcNAc(b1-4)[Fuc(a1-6)]GlcNAc
# Method in brief: as §1
# [16] = target: Gal(b1-4)GlcNAc(b1-2)[Gal(b1-4)GlcNAc(b1-6)]Man(a1-6)[GlcNAc(b1-4)][Gal(b1-4)GlcNAc(b1-2)Man(a1-3)]Man(b1-4)GlcNAc(b1-4)GlcNAc
# Method in brief: as §1
# [17] = target: Gal(b1-4)GlcNAc(b1-3)Gal(b1-4)GlcNAc(b1-3)Gal(b1-4)GlcNAc(b1-3)Gal(b1-4)GlcNAc(b1-3)Gal(b1-4)GlcNAc(b1-3)Gal(b1-4)GlcNAc(b1-2)Man(a1-3)[Gal(b1-4)GlcNAc(b1-3)Gal(b1-4)GlcNAc(b1-3)Gal(b1-4)GlcNAc(b1-3)Gal(b1-4)GlcNAc(b1-3)Gal(b1-4)GlcNAc(b1-3)Gal(b1-4)GlcNAc(b1-2)Man(a1-6)]Man(b1-4)GlcNAc(b1-4)GlcNAc
# Method in brief: as §1
# [18] = target: Gal(b1-4)GlcNAc(b1-3)[Fuc(a1-3)GlcNAc(b1-6)]Gal(b1-4)Glc
# Method in brief: as §1
# Gal3S6S(b1-4)GlcNAc = target: Gal3S6S(b1-4)GlcNAc
# Method in brief: as §1
# Gal4S(b1-4)GlcNAc = target: Gal4S(b1-4)GlcNAc
# Method in brief: as §1
# Gal6S(b1-4)Glc6S = target: Gal6S(b1-4)Glc6S
# Method in brief: as §1
# Gal6S(b1-4)GlcNAc = target: Gal6S(b1-4)GlcNAc
# Method in brief: as §1
# Gal6S(b1-4)GlcNAc6S = target: Gal6S(b1-4)GlcNAc6S
# Method in brief: as §1
# [19] = target: GalNAc(b1-3)Gal(a1-4)Gal(b1-4)GlcNAc
# Method in brief: as §1
# [20] = target: GlcNAc(a1-4)Gal(b1-4)GalNAc
# Method in brief: as §1
# [21] = target: GlcNAc(b1-2)Man(a1-3)[GlcNAc(b1-2)Man(a1-6)]Man(b1-4)GlcNAc(b1-4)GlcNAc
# Method in brief: as §1
# [22] = target: GlcNAc(b1-2)[GlcNAc(b1-4)]Man(a1-3)[GlcNAc(b1-4)][GlcNAc(b1-2)Man(a1-6)]Man(b1-4)GlcNAc(b1-4)GlcNAc
# Method in brief: as §1
# [23] = target: GlcNAc(b1-3)Gal(b1-4)GlcNAc(b1-3)Gal(b1-4)GlcNAc(b1-2)[GlcNAc(b1-3)Gal(b1-4)GlcNAc(b1-3)Gal(b1-4)GlcNAc(b1-6)]Man(a1-6)[GlcNAc(b1-3)Gal(b1-4)GlcNAc(b1-3)Gal(b1-4)GlcNAc(b1-2)Man(a1-3)]Man(b1-4)GlcNAc(b1-4)[Fuc(a1-6)]GlcNAc
# Method in brief: as §1
# [24] = target: GlcNAc(b1-3)Gal(b1-4)GlcNAc(b1-3)Gal(b1-4)GlcNAc(b1-3)Gal(b1-4)GlcNAc(b1-3)Gal(b1-4)GlcNAc(b1-2)Man(a1-3)[GlcNAc(b1-3)Gal(b1-4)GlcNAc(b1-3)Gal(b1-4)GlcNAc(b1-3)Gal(b1-4)GlcNAc(b1-3)Gal(b1-4)GlcNAc(b1-2)Man(a1-6)]Man(b1-4)GlcNAc(b1-4)GlcNAc
# Method in brief: as §1
# [25] = target: GlcNAc(b1-3)Gal(b1-4)GlcNAc(b1-6)[GlcNAc(b1-3)]Gal(b1-4)GlcNAc
# Method in brief: as §1
# [26] = target: GlcNAc(b1-4)[GlcNAc(b1-6)]GalNAc
# Method in brief: as §1
# [27] = target: Man(a1-2)Man(a1-2)Man(a1-3)Man
# Method in brief: as §1
# [28] = target: Man(a1-2)Man(a1-2)Man(a1-6)[Man(a1-3)]Man
# Method in brief: as §1
# [29] = target: Man(a1-2)Man(a1-3)[Man(a1-2)Man(a1-6)]Man(a1-6)[Man(a1-2)Man(a1-2)Man(a1-3)]Man
# Method in brief: as §1
# [30] = target: Man(a1-3)[Man(a1-6)]Man(a1-6)[Man(a1-2)Man(a1-3)]Man(b1-4)GlcNAc(b1-4)GlcNAc
# Method in brief: as §1
# [31] = target: Neu5Ac(a2-3)Gal(b1-3)GlcNAc(b1-4)Gal(b1-4)Glc
# Method in brief: as §1
# [32] = target: Neu5Ac(a2-3)Gal(b1-3)[Neu5Ac(a2-6)]GalNAc
# Method in brief: as §1
# [33] = target: Neu5Ac(a2-3)Gal(b1-4)GlcNAc(b1-3)GalNAc
# Method in brief: as §1
# [34] = target: Neu5Ac(a2-3)Gal(b1-4)GlcNAc6S
# Method in brief: as §1
# [35] = target: Neu5Ac(a2-3)Gal(b1-4)[Fuc(a1-3)]GlcNAc(b1-3)Gal(b1-4)GlcNAc
# Method in brief: as §1
# [36] = target: Neu5Ac(a2-3)Gal(b1-4)[Fuc(a1-3)]GlcNAc6S
# Method in brief: as §1
# [37] = target: Neu5Ac(a2-3)GalNAc(b1-4)GlcNAc
# Method in brief: as §1
# [38] = target: Neu5Ac(a2-3)[GalNAc(b1-4)]Gal(b1-4)GlcNAc
# Method in brief: as §1
# [39] = target: Neu5Ac(a2-6)Gal(b1-4)GlcNAc(b1-2)Man
# Method in brief: as §1
# [40] = target: Neu5Ac(a2-6)Gal(b1-4)GlcNAc(b1-2)Man(a1-3)[GlcNAc(b1-2)Man(a1-6)]Man(b1-4)GlcNAc(b1-4)GlcNAc
# Method in brief: as §1
# [41] = target: Neu5Ac(a2-6)Gal(b1-4)GlcNAc(b1-2)Man(a1-3)[Man(a1-6)]Man(b1-4)GlcNAc(b1-4)GlcNAc
# Method in brief: as §1
# [42] = target: Neu5Ac(a2-6)Gal(b1-4)GlcNAc(b1-2)Man(a1-6)Man(b1-4)GlcNAc(b1-4)GlcNAc
# Method in brief: as §1
# [43] = target: Neu5Ac(a2-6)Gal(b1-4)GlcNAc(b1-2)Man(a1-6)[Man(a1-3)]Man(b1-4)GlcNAc(b1-4)GlcNAc
# Method in brief: as §1
# [44] = target: Neu5Ac(a2-6)Gal(b1-4)GlcNAc(b1-2)[Neu5Ac(a2-6)Gal(b1-4)GlcNAc(b1-4)]Man(a1-3)[GlcNAc(b1-4)][Neu5Ac(a2-6)Gal(b1-4)GlcNAc(b1-2)[Neu5Ac(a2-6)Gal(b1-4)GlcNAc(b1-6)]Man(a1-6)]Man(b1-4)GlcNAc(b1-4)GlcNAc
# Method in brief: as §1
binder,measurement,setting,value
GS7807P-bth-537-23-537 (Bacteroides thetaiotaomicron) (protein) NYENINSNPYEAPDLSADGYALGSAMNNLAGCVVSPDVNTAQFTDCLLGGPLGGYFADSNAGFTETISNFNPKDDWSRVFLKSDKIIPTLYSNLTQVKLVSQNTNDPVPYAIAQVIKVAAMHRVTDAFGPIPYSQIGANGEIATPYDSQEVTYNTFFDELNAAIATLNENSNEQLVPTADYIYKGDVKKWIRFANSLKLRLAIRIAYANPVKAQQMAEEAVNPANGGVIESNADNATWNYFETSQNPIYVATRYNQVQTSDHGGVPCLTGGDTHAAADIICYMNGYKDNRREKFFTKSEWAGQDYVGMRRGIVIPELKTTGHKYSGVNIAPTSPLYWMNAAEVAFLRAEGQAVFNFSMGGTAESFYNQGIRLSFEQWGADGVEDYLKDDVNKPTAYTDPAGTNTYQNALSNITIKWNDSADKEEKQERIIVQKWIANWQLGNEAWADFRRTGYPKLIPVKENKSGGVVDSEKGARRMPYPLDEFVSNKANVEYAIANYLHGADNMATDVWWASKK,glycan array binding signal (z-score),[1],-0.288
same,glycan array binding signal (z-score),[2],5.33
same,glycan array binding signal (z-score),[3],-0.271
same,glycan array binding signal (z-score),Fuc(a1-2)Gal6S(b1-4)Glc,0.294
same,glycan array binding signal (z-score),[4],2.94
same,glycan array binding signal (z-score),[5],-0.331
same,glycan array binding signal (z-score),[6],3.7
same,glycan array binding signal (z-score),[7],0.192
same,glycan array binding signal (z-score),Gal(a1-3)Gal(b1-3)GlcNAc,0.94
same,glycan array binding signal (z-score),[8],1.1
same,glycan array binding signal (z-score),[9],0.496
same,glycan array binding signal (z-score),[10],-0.173
same,glycan array binding signal (z-score),Gal(b1-3)GlcNAc(b1-2)Man,-0.221
same,glycan array binding signal (z-score),[11],2.17
same,glycan array binding signal (z-score),[12],1.42
same,glycan array binding signal (z-score),[13],-0.304
same,glycan array binding signal (z-score),[14],-0.348
same,glycan array binding signal (z-score),[15],-0.271
same,glycan array binding signal (z-score),[16],2.06
same,glycan array binding signal (z-score),[17],2.28
same,glycan array binding signal (z-score),[18],-0.071
same,glycan array binding signal (z-score),Gal3S6S(b1-4)GlcNAc,0.325
same,glycan array binding signal (z-score),Gal4S(b1-4)GlcNAc,-0.373
same,glycan array binding signal (z-score),Gal6S(b1-4)Glc6S,2.21
same,glycan array binding signal (z-score),Gal6S(b1-4)GlcNAc,0.037
same,glycan array binding signal (z-score),Gal6S(b1-4)GlcNAc6S,2.01
same,glycan array binding signal (z-score),[19],0.36
same,glycan array binding signal (z-score),[20],-0.138
same,glycan array binding signal (z-score),[21],-0.374
same,glycan array binding signal (z-score),[22],-0.39
same,glycan array binding signal (z-score),[23],19.1
same,glycan array binding signal (z-score),[24],0.265
same,glycan array binding signal (z-score),[25],-0.326
same,glycan array binding signal (z-score),[26],-0.32
same,glycan array binding signal (z-score),[27],-0.398
same,glycan array binding signal (z-score),[28],-0.343
same,glycan array binding signal (z-score),[29],-0.267
same,glycan array binding signal (z-score),[30],2
same,glycan array binding signal (z-score),[31],-0.398
same,glycan array binding signal (z-score),[32],-0.387
same,glycan array binding signal (z-score),[33],-0.371
same,glycan array binding signal (z-score),[34],-0.377
same,glycan array binding signal (z-score),[35],0.04
same,glycan array binding signal (z-score),[36],-0.338
same,glycan array binding signal (z-score),[37],-0.329
same,glycan array binding signal (z-score),[38],-0.363
same,glycan array binding signal (z-score),[39],-0.32
same,glycan array binding signal (z-score),[40],-0.356
same,glycan array binding signal (z-score),[41],1.81
same,glycan array binding signal (z-score),[42],0.297
same,glycan array binding signal (z-score),[43],5.2
same,glycan array binding signal (z-score),[44],-0.083
